Only some compounds are listed: those with a hit (about 21% of all), similar ones and a draw of the others.
NS1 function inh: qHTS Assay for Inhibitors of Influenza NS1 Protein Function | Potency, µM (highest dose often 46.1 µM), inactives show top-dose activity, positive = more growth | actives 0.4% (n = 270,000) | AID 2326, 2010; calls by dose curve; note: potency is the fitted concentration of half-maximal effect; actives are rising curves; nearly all actives have a fitted effect of over 50% in size
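Read-out: OD600 growth recovery of NS1-expressing budding yeast. Cells grown overnight at 30C in -URA glucose medium, washed, resuspended and diluted 1:100 in 2% galactose assay medium, pH 6.0. Same strain lacking NS1 served as positive control.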
Pf growth 48h: Primary qHTS for delayed death inhibitors of the malarial parasite plastid, 48 hour incubation. P. falciparum luciferase growth in erythrocytes, 48 h. Potency, µM (doses to about 28.7 µM), inactives show at the highest dose activity change, negative = inhibition, most hits filed as inhibitors. actives 5.9% (n = 310,000). AID 504832, 2011; note: potency is the fitted concentration of half-maximal effect; % is set by controls: 0 for no effect and ±100 for the full control effect
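Luciferase-expressing parasites in RBCs, 2% Hct / 0.1% parasitemia final; RPMI 1640 + 0.5% Albumax; 37 C, 5% CO2, one generation; luminescence read-out, lower signal = inhibition.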
Shiga inhibitor: A qHTS for Small Molecule Inhibitors of Shiga Toxin. Vero cells, Shiga toxin protein synthesis inhibition reporter. inhibition, % at 38.7 µM. actives 9.2% (n = 290,000). AID 2315, 2010; in the data active = inhibition mostly above about 28%, no sharp cut-off; inactive = mostly below about 43%; note: 0% is about no effect
Pf growth 96h: Primary qHTS for delayed death inhibitors of the malarial parasite plastid, 96 hour incubation; AID 504834, 2011; P. falciparum luciferase reporter growth, 96 h; actives 6.9% (n = 320,000); Potency, µM (top dose mostly 28.7 µM), for the others: at the highest dose activity change, negative = inhibition, hits mostly inhibitors; note: potency is the fitted concentration of half-maximal effect; % is set by controls: 0 for no effect and ±100 for the full control effect
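Two parasite generations (96 h, 37 C, 5% CO2) of compound exposure in infected erythrocytes (0.05% parasitemia, 2% hematocrit). Luciferase-reporter P. falciparum; decreased luminescence indicates inhibited growth, aimed at apicoplast-acting delayed death.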
Cycloheximide cs: Cycloheximide Counterscreen for Small Molecule Inhibitors of Shiga Toxin | actives 12% (n = 300,000) | max response, % | cell reporter, cycloheximide protein synthesis inhibition counterscreen; in the data active = max response mostly above about 13%, no sharp cut-off; inactive = mostly below about 14%; note: read at 38.3 µM for the half of the compounds with a filed dose; 0% is about no effect
* = called active by the depositor; i = inactive; ? = inconclusive; nt = not tested or not shown; [ ] = dose if it differs, or a comment. Unless noted, calls come from the whole dose curve; as a rule, active = well fitted inhibition curve with a large enough effect; inconclusive = small, poorly fitted or top-dose-only effect, or another doubt; inactive = no such curve, though single readings can be large or run the other way.

SMILES	NS1 function inh	Pf growth 48h	Shiga inhibitor	Pf growth 96h	Cycloheximide cs
Cc1ccc(NC(=O)Cn2cccc2)cc1C	-4.6%	0.0%	33.1	0.0%	15.1*
CC(C)Sc1nc(O)c(Cc2ccccc2)c(=O)[nH]1	-21.4%	16.6%	7.0	nt	-2.0
CCS(=O)(=O)N1CCC(NC(=O)C(Cc2cc(OC)ccc2OC)NC(C)=O)CC1 (stereo not given)	15.2%	5.5%	-3.2	?	-1.8
CCC(=O)C1CCCN(C(=O)CCc2nnc(C3(c4ccc(Cl)cc4)CCC3)o2)C1 (stereo not given)	0.8%	3.4%	79.9*	35.5%	57.1*
CC/C(C)=N\Nc1nc(-c2cc3cc(OC)ccc3oc2=O)cs1	12.3%	51.4%	73.0*	167.1%	34.0*
CC(=O)c1ccc(NC(=S)NCCc2ccc(S(N)(=O)=O)cc2)cc1	nt	29.7%	98.6*	-7.7%	32.0*
COC(=O)c1ccc(COC(=O)CCC(=O)c2cccs2)cc1	-3.7%	30.0%	120.6*	72.9%	62.0*
COCCNc1nc2c(c(=O)n(Cc3ccc(OC)cc3)c(=O)n2C)n1C	-47.1%	-24.3%	-16.1	28.7%	2.9
Cc1ccc(NC2=C(N3CCOCC3)C(=O)c3ccccc3C2=O)cc1	10.1%	2.08µM*	71.7*	2.62µM*	47.1*
COc1ccc(OCC(=O)N2CCC(Cc3ccccc3)CC2)cc1	-11.5%	-23.1%	19.0	?	-1.6
CCOc1cc(/C=N/NC(=O)C(=O)NCc2cccnc2)ccc1O	8.7%	1.5%	4.2	-14.9%	8.5
Cc1cccc(C(=O)N2CCC(=O)N(C(COCc3cccc(Cl)c3)Cc3ccccc3)CC2)c1 (stereo not given)	-32.1%	?	-12.0	?	-3.5
C/C(=N/NC(=O)CNC(=O)Cc1ccccc1)c1ccc(Cl)cc1	2.3%	11.1%	6.4	46.6%	2.0
O=C(NCCc1ccccc1)c1cnc2ccccn2c1=O	-5.2%	324.7%	56.6*	453.3%	41.0*
O=C(Nc1cccc(O)c1)C(=O)Nc1ccccn1	-12.2%	50.4%	26.8	i	15.9*
CCc1ccc(N(CC(=O)Nc2ccc(NC(C)=O)cc2)S(=O)(=O)c2ccccc2)cc1	?	13.1µM*	1.2	?	4.9
CC(=O)Nc1ccc(OCC(O)Cn2ccnc2)cc1 (stereo not given)	-1.6%	50.6%	78.0*	0.0%	35.3*
CC(C)(C)c1ccc(-c2nc(-c3ccncc3)no2)cc1	-17.3%	41.9%	62.8*	?	32.2*
C(=N\NCc1ccccc1)/c1ccc2ncccc2c1	1.4%	337.4%	79.2*	124.4%	38.2*
O=C(CSc1ccc(-c2ccc(Cl)cc2)nn1)Nc1ccc2c(c1)OCCO2	4.8%	12.1%	-9.3	37.1%	-3.2
CCn1nccc1C(=O)Nc1nccs1	-0.6%	13.5%	5.3	1.8%[5.75 µM]	4.4
Cc1ccccc1C(=O)NNC(=O)CSc1nnc(-c2ccncc2)n1-c1ccccc1	0.3%	-0.6%	-13.2	?	-2.1
COCCCNC(=S)N1CCN(S(C)(=O)=O)CC1	5.8%	-0.2%	-3.6	?	-1.7
Cc1ccc(CSc2nc3ncccc3[nH]2)cc1	-39.8%	42.7%	63.7*	-0.4%	19.6*
CCN(CC)C(=O)Nc1ccc(Br)cc1	11.6%	47.1%	8.0	39.8%	13.5
SMILES	NS1 function inh	Pf growth 48h	Shiga inhibitor	Pf growth 96h	Cycloheximide cs
O=C(NNC(=S)NC(=O)c1cccc([N+](=O)[O-])c1)c1ccc(O)cc1	-2.8%	22.5%	53.3*	25.0%	31.9*
Nc1nc(SCc2ccc(F)cc2)n[nH]1	6.2%	-0.4%	nt	7.9%	9.3
CC1CN(C(=O)COC(=O)CSc2ccc(C(N)=O)cc2[N+](=O)[O-])CC(C)O1 (stereo not given)	nt	11.7%	nt	36.5%	nt
Cc1nc2cc(C(=O)O)ccc2s1	-4.6%	132.2%	132.7*	13.5%	44.4*
CC(=O)Nc1ccc(NC(=O)c2ccco2)cc1	5.6%	89.9%	71.2*	nt	30.7*
Cc1cccc(C(=O)OCC(=O)N(C)c2ccccc2)c1C	-26.5%	8.3%	35.4*	14.7%	14.2*
CCOC(=O)/C(=N\Nc1ccccc1)N1CC1	-7.0%	0.0%	62.6	10.6%	19.4*
O=C(/C=C/c1ccco1)NC(=S)Nc1ccc(C(=O)O)cc1	3.5%	nt	51.7*	39.1%	22.7*
COc1ccc(CNC(=O)c2ccc(S(=O)(=O)N3CCOCC3)cc2)cc1	nt	-24.7%	nt	?	nt
COc1ccc(CCNS(=O)(=O)c2c(C)nc3scc(C)n3c2=O)cc1OC	-7.1%	32.1%	-9.0	25.2%	0.2
